An excerpt weighted towards active compounds, which were near 6.2% of everything screened.
MARV entry inh = Marburg virus entry inhibition; Marburg virus pseudotyped entry inhibition, cell reporter; AID 540276; actives 1.8% (n = 300,000); Potency, µM (top dose mostly 37.8 µM), actives largely listed as inhibitors; calls by dose curve; tested in HEK293 cells
FMDV inh = antivirals against foot and mouth disease virus; FMDV antiviral cell-based qHTS; Potency, µM (series often up to 57.9 µM), actives largely listed as inhibitors; actives 1.2% (n = 410,000); AID 1159524; calls by dose curve; tested in HEK293T cells; note: read-out not given here; nearly all actives have a fitted effect of over 45% in size
Lassa entry inh = blocks Lassa virus binding to or entry into cells | Lassa virus pseudotype entry inhibition, cell reporter | Potency, µM (highest dose often 37.9 µM), usual class: inhibitors | actives 1.2% (n = 300,000); calls by dose curve; tested in HEK293 cells; note: nearly all actives have a fitted effect of over 50% in size
HCMV antiviral = blocks human cytomegalovirus replication | HFF cells, HCMV-luciferase reporter, 72 h; stronger effect = lower value | activity change, negative = inhibition, % at 57.5 µM | actives 4.5% (n = 410,000) | AID 1259415; in the data active = activity change below about -60%; inconclusive = no clear call, values can overlap the other calls; inactive = above about -39%
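After 16 h attachment at 37C, HFF cells received test compound and HCMV-luciferase (1 PFU/cell); reporter luminescence read 72 h later, data normalized against buffer-only and known inhibitor Salinomycin.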
Numbers stand for hits; – = inactive; ? = inconclusive; · = no result given; + = active, no number; ! = a repeat was not active.

SMILES	MARV entry inh	FMDV inh	Lassa entry inh	HCMV antiviral
O=C(Oc1cccc(Nc2ncnc3ccccc23)c1)c1ccccc1Cl	?	17.8µM	–	–
Cc1nc2ncccn2c1-c1csc(Nc2ccc(S(N)(=O)=O)cc2)n1	·	–	·	–
O=C(N/N=C/c1cccc([N+](=O)[O-])c1O)C(O)(c1ccccc1)c1ccccc1	·	–	·	–
CCCCOc1c(Cl)cc(C(=O)N(Cc2ccc(C)o2)C2CCS(=O)(=O)C2)cc1Cl (configuration not stated)	?	?	–	-110
COC(=O)[C@@H]1[C@@H](C(=O)OC)C2(c3ccccc3-c3ccccc32)N(c2ccc(Cl)cc2)N1C#N	10µM	3.55µM	?	-81.9
CC(C)COc1ccc(C(=O)NC(CC(C)C)C(=O)O)cc1 (configuration not stated)	–	–	–	–
C/C(=N\NC(=S)NC(C)C)c1ccccc1OC(F)F	–	–	?	-113.5
Cc1oc(-c2cccc(Br)c2)nc1CSc1nc2ncccc2[nH]1	·	–	–	?
COc1cc(-c2cnc3ccccc3c2)cc2c1OCCN(C(=O)Cn1nccc1C)C2	·	–	·	·
O=C(CSCC(=O)c1ccc([N+](=O)[O-])cc1)c1ccc([N+](=O)[O-])cc1	·	–	·	·
NC(=O)CSc1ncnc2c1nnn2Cc1ccc(F)cc1	?	35µM	–	–
CC(C)c1ccc(S(=O)(=O)N2CCN(C(C)C(=O)N3CCCC3)CC2)cc1 (configuration not stated)	–	–	?	-70
N#Cc1cc2c(nc1SCC(=O)N1CCOCC1)CCCCC2	–	·	?	-77
Cc1nc(N2CCN(C(c3ccccc3)c3ccccc3)CC2)nc2c1C(=O)CCC2	–	·	·	·
CN(C)c1ccc(CNC(=O)c2ccc(Cn3c(SCc4ccccc4)nc4cccnc43)cc2)cc1	–	–	·	–
COc1ccccc1Nc1nc(-c2sc(N)nc2C)cs1	·	–	·	–
COc1ccccc1NC(=O)C1=C(C)Nc2nc(SCc3ccccc3F)nn2C1c1cccs1 (configuration not stated)	?	–	–	–
O=C(NCc1nnc2n1CCN(Cc1ccnc3ccccc13)CC2)c1cccc(F)c1	·	–	·	·
CC(=O)OC[C@H]1O[C@H](C#CC(C)(C)C)C=C[C@@H]1OC(C)=O	–	·	·	·
O=C(NC1CC2CCCC(C1)N2Cc1ccccc1)c1cccc(Cl)c1 (configuration not stated)	1.3µM	–	–	–
COc1cccc2c1[C@H](C=Cc1ccccc1)[C@@H]([C@H](O)COC(C)=O)OC2	–	·	·	·
Cc1ccc(-n2c(=O)c3c4c(sc3n(Cc3cc(=O)n5cc(Cl)ccc5n3)c2=O)CCC4)cc1C	–	–	–	–
CC1CCC(NC(=O)c2ccc(CS(=O)(=O)c3ccc(Cl)cc3)o2)CC1 (configuration not stated)	·	31.6µM	?	–
CCc1c2c(nc3ccc(OC(=O)N4CCC(N5CCCCC5)CC4)cc13)-c1cc3c(c(=O)n1C2)COC(=O)C3(O)CC (configuration not stated)	·	–	·	·
O=C(NC1CCN(S(=O)(=O)c2cccc(F)c2)CC1)c1cccc(F)c1	·	–	·	–
SMILES	MARV entry inh	FMDV inh	Lassa entry inh	HCMV antiviral
Cc1cc(N2CCN(S(=O)(=O)c3ccccc3)CC2)c2ccccc2n1	?	?	–	-88
O=C(C#Cc1ccccc1)c1ccc([N+](=O)[O-])cc1	–	22µM	?	-88
CCN(Cc1ccncc1)Cc1ccc2c(c1)CN(C(=O)c1ccccc1)CCO2	·	–	·	·
NS(=O)(=O)c1ccc(N=Nc2c(O)[nH]c3ccc(C(=O)NCCCn4ccnc4)cc23)cc1	·	·	3.1µM	·
COc1cccc(C(c2nnnn2Cc2ccccc2)N2CCN(C(=O)c3ccco3)CC2)c1OC (configuration not stated)	–	–	–	–
Cc1cc(Cl)ccc1C(=O)C1CCCN(C2CCSCC2)C1 (configuration not stated)	10µM	–	?	?
COc1ccc(/C=N/NC(=O)c2cccnc2)cc1COc1ccc([N+](=O)[O-])c(C)c1	?	40µM	?	-76
O=C(NCC1CCN(Cc2ccc(F)cc2)CC1)c1cc2ccc3cccnc3c2[nH]1	·	–	?	-68
COCCNC(=O)C(c1ccc(C)o1)N(C(=O)c1snc(C(N)=O)c1N)c1ccc(C)cc1 (configuration not stated)	?	·	–	?
COc1ccccc1NC(=O)CC(c1ccc(OC(C)C)cc1)c1ccccc1OC (configuration not stated)	?	–	–	?
COC(=O)C[C@]1(C(=O)OC)CN(C#N)N(c2ccc(Cl)cc2)C12c1ccccc1-c1ccccc12	?	4.47µM	3.16µM	-101.9
CCCNC(=O)C1(C)CCN1C(=O)c1ccccc1CCc1ccccc1 (configuration not stated)	·	–	·	-61
CC(C)NC(=O)C1CCN(C2CCN(C(=O)Cc3ccc4c(c3)OCO4)CC2)CC1	–	–	–	–
COCCn1c(-c2ccc(OC)cc2)cnc1SCC(=O)Nc1cc(C)on1	?	?	–	-86
Cc1cc(NC(=O)CSc2nnc(-c3ccccc3)c(-c3ccccc3)n2)no1	?	?	?	-62
C[C@@H]1CC2[C@@H]3CC[C@H]4CC(=O)CC[C@]4(C)C3=CC[C@]2(C)[C@@]1(O)C(=O)CO (some centres not stated)	–	?	–	-101
CN1CCN(c2c(/C=N/O)c3ccccc3n2C)CC1	–	–	–	·
CC(C)(C)c1ccc(C(=O)Nc2ccc(CN3CCS(=O)(=O)CC3)cc2)cc1	?	?	?	-80
C[n+]1c(-c2ccccc2)c2cc(N)ccc2c2ccc(N)cc21	·	?	·	-100
O=C(NCCc1ccccc1)c1ccc(CS(=O)(=O)c2ccc(Cl)cc2)o1	·	–	–	-60.3!
O=S(=O)(c1cccs1)N1CCN(c2ccnc3cc(Cl)ccc23)CC1	?	?	?	-60
O=C(O)c1ccc(N=Nc2c(O)[nH]c3cc(Cl)ccc23)cc1	–	–	·	–
CC(C)ON([C@@H](C(=O)NO)C(C)C)S(=O)(=O)c1ccc(-c2ccccc2)cc1	5.2µM	·	3.7µM	·
COc1cccc(NC(=O)NC2(C(F)(F)F)Oc3ccccc3O2)c1	8.2µM	–	–	–
Cc1nn2c(-c3cccc(NC(=O)c4ccccc4)c3)nnc2c2ccccc12	?	–	–	–
CC1CCN(C(=O)c2[nH]cnc2C(=O)N(C)CCO)CC1	·	·	·	–
CSc1ccc(CCNC(=O)Cn2ccc3cc(S(=O)(=O)N4CCCCCC4)ccc32)cc1	·	?	–	–
O=C(NCCCN1CCCCC1)c1cc(Sc2ccc(Cl)cc2)nc2ccccc12	·	–	–	-71
Cc1cccc(C(=O)NC2CCN(C(=O)Nc3ccccc3C)CC2)c1	·	–	·	-103

Source: PubChem
